# Assay results taken from ChEMBL document CHEMBL4513216, “Probing the Open Global Health Chemical Diversity Library for Multistage-Active Starting Points for Next-Generation Antimalarials” (ACS Infect Dis, 2020).
# Out of some 69,000 compounds screened, about 8,600 (12%) showed an effect of 50% or more. This excerpt belongs to a sample that is enriched for strong results.
# Tested on: Plasmodium berghei
# Assay: Screen against P. berghei liver stage (PbLuc), transformed with Luciferase, at 10uM
# Format: functional, HepG2
# Details: tested at 10 uM
row,Structure (SMILES),INHIBITION [%]
1,Cc1c[nH]nc1C1CCCCN1C(=O)CNS(C)(=O)=O (centres undefined),48.6
2,CC(C(=O)NCc1ccnc(OCC(F)(F)F)c1)n1cncn1 (centres undefined),-18.2
3,COCCC(=O)N1C[C@H]2CCC[C@@]2(COC)C1,24.6
4,Cn1cnnc1CN1CCC2(CCC(=O)N(Cc3ccccc3)C2)CC1,76.2
5,Fc1ccc(OCCCNC2=NCCN2)cc1,54.4
6,CCc1cc(NC2CCN(CC(N)=O)CC2)nc(N2CCCCC2)n1,51.5
7,Cn1cc(N2CC3(CCN(Cc4nccn4C)C3)CC2=O)cn1 (centres undefined),14.8
8,Cc1nccc(C2CN(C(=O)c3cncnc3)C2)n1,-14.2
9,Cc1nc(C(=O)N2CCN(S(C)(=O)=O)[C@@H]3CS(=O)(=O)C[C@@H]32)cs1,39.8
10,CCn1ncnc1C(C)Nc1cc(C2CCNCC2)nc(C)n1 (centres undefined),-63.5
11,CCc1nnc(CN(C)Cc2cccc(C(=O)Nc3nccs3)c2)o1,70.9
12,CN(Cc1ccco1)C[C@H]1OC[C@@H]2CCN(Cc3ccccn3)C[C@@H]21,-14.7
13,CCS(=O)(=O)N1CCc2nc(N3CCCC3)nc(N(C)C)c2CC1,23.1
14,O=C1CC2(CCN(c3nncs3)C2)CN1c1cccc(F)c1 (centres undefined),-6.3
15,CNC(=O)[C@H]1C[C@@H]2CN(C(=O)c3ccc(C)nc3)C[C@@H]2N1C(C)C,11.3
16,Cc1cccc(CN2CCOC(C)(C(=O)N3CCOCC3)C2)n1 (centres undefined),59
17,c1ccc2c(Cc3nnc([C@H]4CCNC4)o3)c[nH]c2c1,65.6
18,CC(C)N(CC(N)=O)Cc1csc(COc2ccc(F)cc2)n1,81.5
19,CCc1ncc2c(n1)CN(CC(=O)Nc1nncs1)CC2,33.8
20,CN(Cc1ccsc1)C(=O)c1ccc2c(c1)NC(=O)CO2,6.8
21,CCN1CCC2(CC1)CC(NC(=O)NC)c1cc(C)ccc12 (centres undefined),-25
22,CC(C)n1nc(CN2CCOCC2)c2c1CN(Cc1ccsc1)C2,-18.2

row,Structure (SMILES),INHIBITION [%]
1,CCN1C(=O)[C@]2(CC[C@@H]3CN(C(=O)Nc4ccc(F)cc4)C[C@@H]32)N=C1C,22.2
2,O=C(NC1CC1)C1CCc2nnc(-c3cccnc3)n21 (centres undefined),47.4
3,O=C(Nc1cc(-c2ccccc2)on1)N1CC[C@H](O)C1,-51.7
4,Cc1nc(C(=O)N2CCCC2c2noc(C3CC3)n2)c[nH]1 (centres undefined),31.8
5,CCCc1cc(=O)[nH]c(SCc2ccccn2)n1,3.93
6,COCC(=O)NCCn1nc(-c2cc(C)oc2C)ccc1=O,-0.275
7,CC(C)N1CCO[C@@H]2CN(S(=O)(=O)c3cccs3)CC[C@@H]2C1,42.4
8,CN1CCCc2cc(-c3cncn3CC(=O)NC(C)(C)C)ccc21,18.3
9,Cc1cnn(Cc2cc(F)ccc2F)c1NC(=O)CNC(=O)C1CC1,72.3
10,CCN1CCCC1CNCc1cc2cc(OC)c(OC)cc2[nH]c1=O (centres undefined),18.3
11,COCCN(CC1CC1)c1nc(CCN)nc2ccccc12,16.2
12,CCn1ccc(NC(=O)CCn2nc(C)c3ccccc32)n1,-21.3
13,COc1cccc(Cn2c(=O)n(C)c(=O)c3sccc32)c1,50.5
14,O=C(c1cocn1)N1C[C@@H]2CN(Cc3ccco3)CCO[C@@H]2C1,63
15,CCc1cnc(NCCS(=O)(=O)N(C)C)nc1,61.3
16,O=C(C1CC(=O)N(c2n[nH]c3cc(Br)ccc23)C1)N1CCCC1 (centres undefined),-19.4
17,Cc1nc(-c2noc3ccc(C(=O)NCCN4CCOCC4)cc23)co1,63
18,O=C(N[C@H]1CCCC[C@@H]1O)c1cccc(-c2nc3ccccc3[nH]2)c1,-13.2
19,CCn1cc(CN2CCC(C3CCN(C)CC3)CC2)cc1C#N,66.1
20,COCc1ncn2c1CN(C(=O)c1cnc3ccccc3c1)CC2,33.2
21,COCCc1noc(CN2CCOC(Cn3cc(C)cn3)C2)n1 (centres undefined),-90.9
22,CN1CCN(C(=O)[C@H]2CC[C@@H]3[C@@H](CCN3Cc3ccsc3)O2)CC1,52

row,Structure (SMILES),INHIBITION [%]
1,CCC(C(=O)NCC1=CCCN(C)C1)c1ccccc1 (centres undefined),0.348
2,Cn1cc(Br)c(=O)c(NS(=O)(=O)c2ccccc2F)c1,-1.38
3,CN(C)c1cc2c(nn1)CCN(C(=O)C1CCCc3ccccc31)C2 (centres undefined),5.03
4,O=C(Nc1cccc2c1CCCC2)c1cccc(CN2CC[C@H](O)C2)c1,37.6
5,O=C([C@@H]1CCCO1)N1CCN(Cc2ccncc2)c2ncccc2C1,40.3
6,CS(=O)(=O)N1CCN(c2ccnc(N3CCCC3)n2)CC1,50.8
7,c1csc(CN2CCc3onc(Cn4cccc4)c3C2)c1,2.41
8,COc1ccc(NCCC(=O)NCc2cccnc2N(C)C)cc1,-14.9
9,Cn1nc(C2CCN(C(=O)c3cccs3)CC2)c2cccnc21,47.2
10,COc1ccc2c3c1CN(S(C)(=O)=O)CC3=CC(C)(C)CO2,29.8
11,CCn1ccc(NC(=O)CN2C(=O)C(C)(C)c3ccccc32)n1,23.1
12,O=C(c1n[nH]c(=O)c2ccccc12)N1CCCCC1c1ccn[nH]1 (centres undefined),40.9
13,CNC(=O)C1CCN(c2nc3nc[nH]c(=O)c3s2)CC1,24.7
14,CN1CC[C@@H]2[C@@H]1CCN2Cc1ccc2c(c1)OCO2,35.8
15,CC(=O)N1CCCC(c2nc(N(C)C)ncc2-c2ccccc2)C1 (centres undefined),9.98
16,COC(=O)C1CCN(C(=O)c2cc(Br)ccc2-n2cnnn2)CC1,53.8
17,Cc1nc(C)c(C(=O)N2CCCC(c3cnccn3)C2)s1 (centres undefined),11.1
18,COCCC1COC2(CCN(C(=O)Cc3ccccc3)CC2)C1 (centres undefined),28.7
19,Fc1ccc(CN2CCCC3(COCCN(Cc4c[nH]nn4)C3)C2)cc1 (centres undefined),61.5
20,CN(C)CCC1CN(C(=O)c2cccc3c2OCC3)CCO1 (centres undefined),-15.1
21,CC(CO)NC(=O)Nc1ccc(S(C)(=O)=O)nc1 (centres undefined),-38.695
22,CCC(CN1CCCCC1)NC(=O)C1(c2ccc(F)cc2)CC1 (centres undefined),48.2

row,Structure (SMILES),INHIBITION [%]
1,NC(=O)c1csc(N2C[C@@H](CN3CCCCC3)[C@@H](CO)C2)n1,14.45
2,CCO[C@@H]1CC[C@H]2[C@H]1OCCN2CCOCc1ccccc1,41.2
3,CSCC(=O)N1CCc2c(cnc(C)c2-c2noc(-c3ccco3)n2)C1,33
4,Cc1cccc(OCCC(=O)N(C)CCC#N)c1C,-33.2
5,Cc1cc(NC(=O)N(CCC#N)CCCN(C)C)ccc1F,52.6
6,COC(=O)c1cccc(C(=O)N(C)Cc2ccsc2)c1,13.8
7,COc1ncccc1C(=O)NC1CCOc2ccccc21 (centres undefined),33.3
8,CC(C)(C)C(=O)N1CCCC1c1nccnc1Cl (centres undefined),-7.66
9,Cc1nc(C)n(CC2CCCN(CC(=O)N3CCCC3)C2)n1 (centres undefined),7.67
10,CC(C)N(C)Cc1n[nH]c2c1CCN(C(=O)c1cc[nH]n1)C2,8.03
11,Cc1cccc(C(=O)N2CCN(CCOC(C)C)CC2)n1,-49.3
12,CCc1nc(CN2CCN(C(=O)c3cc(C)nn3C)CC2)cs1,76.9
13,OC[C@@H]1CCCN1c1ccc(-c2nc(COc3ccccc3)no2)cn1,25.8
14,Cc1oncc1C(=O)N1CC[C@H]2[C@H]1CCN2S(C)(=O)=O,62.9
15,Cc1cscc1C(=O)N1CCCC1CC(=O)c1cnn(C)c1 (centres undefined),12.7
16,O=C(O)c1ccc(N2CCC(Oc3cccc(F)c3)CC2)nc1,32.2
17,CCC(C(=O)NCc1nc(C)cc(C(F)(F)F)n1)n1cccn1 (centres undefined),8.08
18,COCC(=O)N1CCN(C(=O)NC(C)C)CC2(CC(=O)N(C)C2)C1 (centres undefined),45.2
19,F[C@@H]1CN(CC2CCCCC2)C[C@@H]1OCc1nc2ccccc2o1,29.8
20,O=C(CCn1ccc2cc(Br)ccc21)/N=c1\[nH]nc(C2CCCO2)s1 (centres undefined),35.1
21,CN(CCC(=O)N1CCc2sccc2C1)Cc1cc(Br)cs1,19.2
22,O=C(Nc1cccnc1)[C@@H]1C[C@H]2OCC[C@H]2N(Cc2ccsc2)C1,-2.84

row,Structure (SMILES),INHIBITION [%]
1,O=c1cc(CNCc2ccc3c(c2)OCO3)nc2ccccn12,14.3
2,CC(O)(CNC(=O)NCCc1ccc2c(c1)CCO2)c1ccccc1 (centres undefined),-5.57
3,CN(C)Cc1ccc(C(=O)N2CCCC(COc3ccc(F)cc3)C2)o1 (centres undefined),63
4,COCc1noc(CN2C(=O)OC[C@@H]2C(C)C)n1,14.6
5,OC(CN(Cc1ccccc1)Cc1ccncc1)c1cccs1 (centres undefined),7.11
6,CC(C)(N)c1nc(C(F)F)cc(=O)[nH]1,-4.35
7,Cc1nc(CN2CCN(S(=O)(=O)N3CCCCC3)CC2)oc1C,19.4
8,Cc1ccccc1C1CCCN1Cc1nc2c(cnn2C)c(=O)[nH]1 (centres undefined),-52.5
9,O=C(NCCc1ccccc1)C1CCCN(c2ccc3nncn3n2)C1 (centres undefined),-23.5
10,O=C(c1ccccn1)N1CCC2(CNS(=O)(=O)c3cnccc3O2)C1 (centres undefined),17.6
11,O=C(CC1[C@H]2CN(c3ncccn3)C[C@@H]12)Nc1cccnc1 (some centres undefined),13.7
12,CNC(=O)c1ccc(-c2ccc(CNS(=O)(=O)N(C)C)cc2)nc1C,8.12
13,CNC(=O)c1cn2cc(-c3ccccc3Cl)n(CC3CC3)c(=O)c2n1,33.3
14,CCN1CCOC(CNCc2csc(C)n2)C1 (centres undefined),-65.3
15,COc1cccc(OC)c1-c1ccnc2cc(CC(=O)NC(C)C)nn12,54.5
16,Cc1noc(C)c1CN1CCCC1c1c(C)nn(C)c1Cl (centres undefined),-16
17,CN(C)C(=O)CC1CC2(CCN(Cc3ccsc3)CC2)c2ccccc21 (centres undefined),64.2
18,O=C(NCC1CC1)[C@@H]1CCO[C@@H]2CCN(Cc3ccsc3)C[C@H]21,-9.71
19,Cc1ccnc(C2CN(c3ccnc(C)n3)C2)n1,28.6
20,CN(Cc1ccc(F)cc1)C(=O)CN1CCCCC1Cn1cncn1 (centres undefined),48.4
21,Cc1nc(CN(C)C2CCN(Cc3cccc4cccnc34)C2)no1 (centres undefined),25.3
